Test results taken from the supplement of paper PMC12669032.
A number with no mark means an inactive call.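 The calls were made as follows: active = AUC reduced over 20% with Padj below 0.05 in at least 2 of 3 replicates; inactive = otherwise.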

Tests used:
Assay in all cases: growth AUC relative to DMSO control (median of replicates) (fraction); higher = more growth (less inhibition), active = hit call of the paper
Details in all cases: 20 µM; 24 h
Akkermansia muciniphila = test system: Akkermansia muciniphila
Procedure, shortened: (§1)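 Hourly OD600 readings over 24 h tracked anaerobic gut bacterial monocultures grown at 37 °C in mGAM from OD600 0.05 with 20 µM compound (1% DMSO). After the minimum OD was set to 0, area under the growth curve was normalised to the plate median of solvent-only wells, or to row and column medians on the industrial chemical plate. Values are medians of three biological replicates grown on separate days.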

Bacteroides caccae = test system: Bacteroides caccae
Procedure, shortened: as §1

Bacteroides clarus = test system: Bacteroides clarus
Procedure, shortened: as §1

Bacteroides dorei = test system: Bacteroides dorei
Procedure, shortened: as §1

Bacteroides stercoris = test system: Bacteroides stercoris
Procedure, shortened: as §1

[1] = test system: Bacteroides thetaiotaomicron
Procedure, shortened: as §1

Bacteroides uniformis = test system: Bacteroides uniformis
Procedure, shortened: as §1

[2] = test system: Bifidobacterium longum subsp. longum
Procedure, shortened: as §1

Clostridium difficile = test system: Clostridium difficile
Procedure, shortened: as §1

Collinsella aerofaciens = test system: Collinsella aerofaciens
Procedure, shortened: as §1

Coprococcus comes = test system: Coprococcus comes
Procedure, shortened: as §1

Escherichia coli ED1a = test system: Escherichia coli ED1a
Procedure, shortened: as §1

Escherichia coli IAI1 = test system: Escherichia coli IAI1
Procedure, shortened: as §1

Eubacterium rectale = test system: Eubacterium rectale
Procedure, shortened: as §1

[3] = test system: Fusobacterium nucleatum subsp. animalis
Procedure, shortened: as §1

Lactobacillus gasseri = test system: Lactobacillus gasseri
Procedure, shortened: as §1

Lactobacillus paracasei = test system: Lactobacillus paracasei
Procedure, shortened: as §1

Odoribacter splanchnicus = test system: Odoribacter splanchnicus
Procedure, shortened: as §1

[4] = test system: Parabacteroides distasonis
Procedure, shortened: as §1

Parabacteroides merdae = test system: Parabacteroides merdae
Procedure, shortened: as §1

| SMILES | growth AUC (Akkermansia muciniphila) | growth AUC (Bacteroides caccae) | growth AUC (Bacteroides clarus) | growth AUC (Bacteroides dorei) | growth AUC (Bacteroides stercoris) | growth AUC [1] | growth AUC (Bacteroides uniformis) | growth AUC [2] | growth AUC (Clostridium difficile) | growth AUC (Collinsella aerofaciens) | growth AUC (Coprococcus comes) | growth AUC (Escherichia coli ED1a) | growth AUC (Escherichia coli IAI1) | growth AUC (Eubacterium rectale) | growth AUC [3] | growth AUC (Lactobacillus gasseri) | growth AUC (Lactobacillus paracasei) | growth AUC (Odoribacter splanchnicus) | growth AUC [4] | growth AUC (Parabacteroides merdae) |
| --- | --- | --- | --- | --- | --- | --- | --- | --- | --- | --- | --- | --- | --- | --- | --- | --- | --- | --- | --- | --- |
| c1coc(-c2nc3ccccc3[nH]2)c1 | 1.03 | 0.937 | 1 | 0.919 | 1.17 | 0.96 | 0.968 | 1.04 | 0.971 | 0.945 | 1.02 | 1.01 | 0.986 | 1.09 | 0.985 | 0.949 | 0.997 | 0.879 | 0.977 | 0.961 |
| CC(C)C(C(=O)OC(C#N)c1cccc(Oc2ccccc2)c1)c1ccc(OC(F)F)cc1 (stereo not given) | 0.959 | 0.981 | 0.956 | 1.02 | 1.08 | 0.987 | 1.01 | 0.965 | 1.01 | 1.01 | 1.02 | 0.998 | 0.979 | 0.848 | 0.968 | 1.01 | 1.02 | 1.07 | 0.983 | 0.971 |
| N#Cc1nn(-c2c(Cl)cc(C(F)(F)F)cc2Cl)c(N)c1SC(F)(F)F | 1.01 | 0.941 | 0.858 | 0.899 | 1.14 | 0.953 | 0.928 | 1.09 | 0.909 | 0.942 | 0.857 | 1.02 | 0.985 | 0.687 (active) | 0.96 | 0.729 (active) | 1.04 | 0.571 (active) | 0.751 (active) | 0.868 |
| O=C(Nc1ccccc1-c1ccc(Cl)cc1)c1cccnc1Cl | 0.987 | 0.998 | 0.986 | 0.998 | 1.01 | 0.958 | 0.966 | 1.03 | 0.998 | 0.999 | 1 | 0.981 | 1.01 | 0.968 | 0.956 | 1.08 | 0.972 | 0.86 | 0.839 | 0.998 |
| NCCO.O=C(O)c1nc(Cl)ccc1Cl | 1.02 | 1.01 | 1.04 | 0.987 | 1.02 | 1.04 | 1 | 1.04 | 1 | 1.02 | 1.05 | 1.01 | 1.01 | 0.912 | 1.04 | 0.979 | 1.02 | 1.02 | 1.02 | 1.01 |
| CCCN(CCC)c1c([N+](=O)[O-])cc(S(C)(=O)=O)cc1[N+](=O)[O-] | 0.897 | 0.942 | 0.963 | 0.937 | 0.856 | 0.987 | 0.954 | 0.948 | 0.965 | 0.914 | 1.03 | 0.978 | 0.962 | 0.974 | 0.948 | 0.84 | 0.988 | 1.08 | 0.967 | 0.936 |
| COC(=O)NC(=S)Nc1ccccc1NC(=S)NC(=O)OC | 1.04 | 0.99 | 0.985 | 1.01 | 1.12 | 0.981 | 0.988 | 0.958 | 0.951 | 1.01 | 0.93 | 0.995 | 0.996 | 1.14 | 1.12 | 0.835 | 1.01 | 1.05 | 0.944 | 1.03 |
